Screening data as filed in PubChem BioAssay.
aSyn UTR act = Activators working through SNCA 5'UTR binding (MLPCN). alpha-synuclein 5'UTR reporter, activators screen. activity score, % (tested at 7.5 µM), hits read low. hit rate 7.1% among 300,000. AID 1814; in the data active = activity score below about -60%
The depositor's hits bear a star. A selection follows.

What do the screens show for `O=C1C(c2cc(=O)c3ccccc3[nH]2)=C(O)c2ccccc21`?
aSyn UTR act: -118*

Results for COc1ccccc1OCc1csc(NC(=O)c2ccco2)n1 ?
aSyn UTR act: -108*

How did CC(C)OC(=O)c1ccc(NC(=O)c2ccccc2)cc1 do in these assays?
aSyn UTR act: -78*

Results for CCOC(=O)Cc1c(C)nc2cc(-c3ccc(Cl)cc3)[nH]n2c1=O ?
aSyn UTR act: -67*

What do the screens show for `O=C(NNC(=O)c1ccccc1OCc1ccccc1)c1ccccc1F`?
aSyn UTR act: -85*

Results for Cc1cc2ncc(-c3ccc(Cl)cc3)c(N)n2n1 ?
aSyn UTR act: -117*

How did O=C1C2CC=C(Cl)CC2C(=O)N1CCc1ccccc1 (stereo unspecified) do in these assays?
aSyn UTR act: -69*

Results for COc1ccc(C2=NN(c3ccccc3)C(c3ccc(OC)c(OC)c3)C2)cc1 (stereo unspecified) ?
aSyn UTR act: -76*

How did CCc1c(C(=O)Nc2ccccc2C(N)=O)csc1C do in these assays?
aSyn UTR act: -62*

How did CCn1c(SCc2nc3ccccc3s2)nnc1-c1ccccc1 do in these assays?
aSyn UTR act: -117*

How did Cc1cc(C)n(-c2nc(-c3ccc(Cl)c(Cl)c3)cs2)n1 do in these assays?
aSyn UTR act: -109*

Results for CN(CC(=O)Nc1ccc(Cl)c(S(=O)(=O)N(C)C)c1)Cc1ccccc1 ?
aSyn UTR act: -109*

How did Cc1ccc(OCCn2c(NC(=O)c3ccco3)nc3ccccc32)cc1 do in these assays?
aSyn UTR act: 67

What do the screens show for `CCOc1cccc(/C=C2\NC(=S)N(c3ccccc3)C2=O)c1O`?
aSyn UTR act: -148*

What do the screens show for `COc1ccc(/C=N/n2c(N)nc(-c3ccccc3)c2-c2ccccc2)cc1`?
aSyn UTR act: -63*

Results for Nc1ccc2oc(CCc3ccccc3)nc2c1 ?
aSyn UTR act: -118*

Results for Cc1ccc(C(=O)/C=C/Nc2ccccc2C(N)=O)o1 ?
aSyn UTR act: -200*

How did CC1CCCC(C)N1C(=O)CSc1nc2ccccc2s1 (stereo unspecified) do in these assays?
aSyn UTR act: -99*

How did CCc1ccc(OCC(=O)O/N=C(\N)c2ccncc2)c(Br)c1 do in these assays?
aSyn UTR act: -136*

What do the screens show for `O=C(CSc1nc2cc(Cl)ccc2s1)c1ccco1`?
aSyn UTR act: -210*

What do the screens show for `COCC(C)N=C1NN=C(c2c[nH]c3ccccc23)CS1` (stereo unspecified)?
aSyn UTR act: -66*

What do the screens show for `Cc1ccc(/C=C2\CCC(C3CCCC3)C2=O)cc1` (stereo unspecified)?
aSyn UTR act: -105*

Results for Cc1cc(C2=NNC(=NC3CC3)SC2)c(C)n1-c1ccccc1 ?
aSyn UTR act: 95

What do the screens show for `CN1C(=O)/C(=C2\SC(=S)N(CCCCCC(=O)O)C2=O)c2ccccc21`?
aSyn UTR act: -67*

What do the screens show for `O=C(CSc1nc2ccc(Cl)cc2[nH]1)c1cccs1`?
aSyn UTR act: -113*

How did NNc1nc2ccc(F)cc2s1 do in these assays?
aSyn UTR act: -254*

Results for Cc1occc1C(=O)Nc1ccc2ccccc2c1 ?
aSyn UTR act: -128*

Results for CCCn1nnc(NC(=O)c2ccc3ccccc3c2)n1 ?
aSyn UTR act: -185*

What do the screens show for `Cc1cc2cc(CCNC(=O)c3cccs3)c(=O)[nH]c2cc1C`?
aSyn UTR act: -149*

How did CC(=O)N1CCN(c2ccc(NC(=O)c3ccc(Cl)c([N+](=O)[O-])c3)cc2)CC1 do in these assays?
aSyn UTR act: -70*

What do the screens show for `CCCc1ccc2oc(C(=O)N3CCC(O)CC3)c(C)c2c1`?
aSyn UTR act: -89*

Results for Cc1ccc(Oc2ncnc3sccc23)cc1 ?
aSyn UTR act: -143*

How did O=c1cccccc1NN=C1CCCCC1 do in these assays?
aSyn UTR act: -69*

What do the screens show for `O=C(NCC1CCCO1)c1cc(-c2ccc(Cl)cc2Cl)on1` (stereo unspecified)?
aSyn UTR act: -164*

Results for Cc1cc(C(=O)N/N=C/c2cc(Br)cc(Br)c2OC(=O)c2ccccc2)n[nH]1 ?
aSyn UTR act: 89

How did O=[N+]([O-])C(/C=C(\Cl)[N+](=O)[O-])=C(N1CCCCC1)N1CCCCC1 do in these assays?
aSyn UTR act: -69*

What do the screens show for `CCOc1ccc(Nc2nc3ccccc3n2C)cc1`?
aSyn UTR act: -163*

What do the screens show for `COc1nc(-c2ccccc2)ccc1-c1noc(-c2ccccc2)n1`?
aSyn UTR act: -94*

Results for Cc1ccc2nc(NC(=O)c3ccc(Cl)s3)sc2c1 ?
aSyn UTR act: -133*

Results for COc1ccc(NC(=O)c2cc3ccccc3o2)cn1 ?
aSyn UTR act: -216*

What do the screens show for `Clc1ccc(-n2nnc(-c3cccnc3)n2)cc1Cl`?
aSyn UTR act: -157*

What do the screens show for `O=C(c1ccc(-c2ccccc2)cc1)N1CCCC1`?
aSyn UTR act: -88*

Results for Cc1cc(C)n2nc(Nc3ccccc3)cc2n1 ?
aSyn UTR act: -165*

What do the screens show for `CSc1nnc(-c2ccc(Cl)cc2Cl)o1`?
aSyn UTR act: -120*

What do the screens show for `Cc1ccc(/C(N)=N/OC(=O)c2ccc(F)cc2)cc1`?
aSyn UTR act: -194*
